The values below come from PubChem BioAssay.

Calls of active or inactive are those of the source.

Assay [1] is described as follows: compounds binding Alexa647 anti-His antibody – biochemical, small-molecule microarray, 635 nm fluorescence, artefact control for SMM control protein annotation, primary screen (AID 1128).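 Note: score merges feature fluorescence with signal-to-noise for each printed compound spot.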 Particulars: higher = more signal.
Assay [2] has as its system Human papillomavirus type 1a E7 protein (residues 1-88). Nature of the assay: HPV1a E7 small-molecule binders, primary screen, biochemical, small-molecule microarray, residues 1-88, 635 nm (AID 1129). The following applies: small-molecule microarray binding, fluorescence 635 nm; higher = more signal.
Assay [3] concerns the target Focal adhesion kinase 1 (Homo sapiens) (UniProt Q05397). The experiment in a line: PTK2 protein binding on printed compound slides – biochemical, small-molecule microarray, 635/667 nm fluorescence, BSA, DTT, primary screen (AID 1130).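 Note: composite of spot emission at 667 nm and signal to noise over triplicate slides.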 Particulars: 635 nm fluorescence, higher = more signal.
Assay [4] has as its system Fibrinogen (Alexa647-labelled). Nature of the assay: Alexa647-fibrinogen binding to printed small molecules – biochemical, small-molecule microarray, 635/667 nm fluorescence, artefact control for SMM control-protein annotation, profiling panel (AID 1131).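 Note: z-score merges 667 nm fluorescence with per-spot signal-to-noise over triplicate slides.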 The following applies: fibrinogen-A647 binding fluorescence, higher = more signal.
Assay [5] concerns the target Follistatin (Homo sapiens) (UniProt P19883). Nature of the assay: FST protein binding to printed compounds – biochemical, small-molecule microarray, 635/667 nm fluorescence, primary screen (AID 1132). Particulars: 635 nm fluorescence, higher = more signal.
Assay [6] has as its target Fibroblast growth factor 2 (Homo sapiens) (UniProt P09038). Nature of the assay: basic fibroblast growth factor binding to printed compounds – biochemical, small-molecule microarray, 635/667 nm fluorescence, primary screen (AID 1133). The following applies: FGF2, fluorescence 635/667, higher = more signal.
A short description of assay [7]: JC-1 mitochondrial potential readout, lung cancer cells – cell-based, A549, JC-1 fluorescence, basal, 24 h, 100 nL, profiling panel (AID 1138).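 Note: A549 lung adenocarcinoma cells under basal conditions with no added stimulus; test concentration not given here.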 The following applies: higher = more signal.
For another assay, the system named is Lefty1. Nature of the assay: Lefty1 protein binding to printed compounds – biochemical, small-molecule microarray, 635/667 nm fluorescence, primary screen (AID 1139). The following applies: fluorescence 635/667, higher = more signal.
In assay [8] the test system is wheat germ agglutinin (Triticum aestivum), Alexa647-labelled. The experiment in a line: Alexa647-WGA lectin binding to printed small molecules – biochemical, small-molecule microarray, 635/667 nm fluorescence, artefact control for SMM control-protein annotation, profiling panel (AID 1140).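 Note: score merges 667 nm feature emission with signal to noise over triplicate slides.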 The following applies: WGA-A647 binding, 635 nm fluorescence, higher = more signal.

Assay [9] addresses Luciferin 4-monooxygenase (Photinus pyralis) (UniProt P08659). The experiment in a line: inhibition of purified Photinus pyralis luciferase – biochemical, luminescence, purified enzyme, 2006 set, primary screen (AID 1141).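 Note: cell-free assay with purified firefly luciferase at 100 ng per well in PBS; test concentration not given here.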 The following applies: purified firefly luciferase, SteadyGlo luminescence, 30 min; higher = more signal, called active from +8 up or from −8 down.

Sequence of Follistatin (Homo sapiens) (P19883 whole entry, looked up): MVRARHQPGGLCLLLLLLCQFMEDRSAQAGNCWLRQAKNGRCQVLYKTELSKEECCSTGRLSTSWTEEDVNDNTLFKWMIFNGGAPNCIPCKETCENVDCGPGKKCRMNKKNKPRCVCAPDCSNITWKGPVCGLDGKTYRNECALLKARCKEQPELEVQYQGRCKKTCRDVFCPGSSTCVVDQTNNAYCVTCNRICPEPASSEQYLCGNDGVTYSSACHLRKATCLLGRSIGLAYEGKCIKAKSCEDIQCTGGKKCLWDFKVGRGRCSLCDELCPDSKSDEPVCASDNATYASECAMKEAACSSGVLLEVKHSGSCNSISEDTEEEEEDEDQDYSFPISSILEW
Sequence of Fibroblast growth factor 2 (Homo sapiens) (P09038 whole entry, looked up): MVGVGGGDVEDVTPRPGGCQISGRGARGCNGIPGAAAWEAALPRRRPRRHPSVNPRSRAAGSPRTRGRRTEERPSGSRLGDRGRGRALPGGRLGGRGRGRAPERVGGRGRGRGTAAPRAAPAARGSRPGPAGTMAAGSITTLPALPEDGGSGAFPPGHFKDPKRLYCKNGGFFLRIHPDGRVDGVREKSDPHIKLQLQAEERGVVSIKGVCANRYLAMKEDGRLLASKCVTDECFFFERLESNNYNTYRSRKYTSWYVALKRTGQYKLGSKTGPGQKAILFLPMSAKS
Sequence of Luciferin 4-monooxygenase (Photinus pyralis) (P08659 whole entry, looked up): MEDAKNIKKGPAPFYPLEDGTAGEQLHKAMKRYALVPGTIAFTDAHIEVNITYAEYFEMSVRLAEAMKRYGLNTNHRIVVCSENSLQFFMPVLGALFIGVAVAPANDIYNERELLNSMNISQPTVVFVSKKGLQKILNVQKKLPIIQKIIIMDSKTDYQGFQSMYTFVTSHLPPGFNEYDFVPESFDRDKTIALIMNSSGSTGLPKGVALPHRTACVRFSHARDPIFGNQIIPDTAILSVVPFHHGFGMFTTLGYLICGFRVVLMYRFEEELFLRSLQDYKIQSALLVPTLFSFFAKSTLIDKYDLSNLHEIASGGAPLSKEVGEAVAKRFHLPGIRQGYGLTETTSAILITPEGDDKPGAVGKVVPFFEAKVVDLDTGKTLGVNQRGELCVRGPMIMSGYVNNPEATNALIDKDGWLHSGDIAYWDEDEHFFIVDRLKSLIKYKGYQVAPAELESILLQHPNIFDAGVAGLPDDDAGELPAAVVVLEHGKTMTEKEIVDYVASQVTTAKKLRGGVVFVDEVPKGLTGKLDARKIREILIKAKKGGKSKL
Sequence of Focal adhesion kinase 1 (Homo sapiens) (Q05397 whole entry, looked up): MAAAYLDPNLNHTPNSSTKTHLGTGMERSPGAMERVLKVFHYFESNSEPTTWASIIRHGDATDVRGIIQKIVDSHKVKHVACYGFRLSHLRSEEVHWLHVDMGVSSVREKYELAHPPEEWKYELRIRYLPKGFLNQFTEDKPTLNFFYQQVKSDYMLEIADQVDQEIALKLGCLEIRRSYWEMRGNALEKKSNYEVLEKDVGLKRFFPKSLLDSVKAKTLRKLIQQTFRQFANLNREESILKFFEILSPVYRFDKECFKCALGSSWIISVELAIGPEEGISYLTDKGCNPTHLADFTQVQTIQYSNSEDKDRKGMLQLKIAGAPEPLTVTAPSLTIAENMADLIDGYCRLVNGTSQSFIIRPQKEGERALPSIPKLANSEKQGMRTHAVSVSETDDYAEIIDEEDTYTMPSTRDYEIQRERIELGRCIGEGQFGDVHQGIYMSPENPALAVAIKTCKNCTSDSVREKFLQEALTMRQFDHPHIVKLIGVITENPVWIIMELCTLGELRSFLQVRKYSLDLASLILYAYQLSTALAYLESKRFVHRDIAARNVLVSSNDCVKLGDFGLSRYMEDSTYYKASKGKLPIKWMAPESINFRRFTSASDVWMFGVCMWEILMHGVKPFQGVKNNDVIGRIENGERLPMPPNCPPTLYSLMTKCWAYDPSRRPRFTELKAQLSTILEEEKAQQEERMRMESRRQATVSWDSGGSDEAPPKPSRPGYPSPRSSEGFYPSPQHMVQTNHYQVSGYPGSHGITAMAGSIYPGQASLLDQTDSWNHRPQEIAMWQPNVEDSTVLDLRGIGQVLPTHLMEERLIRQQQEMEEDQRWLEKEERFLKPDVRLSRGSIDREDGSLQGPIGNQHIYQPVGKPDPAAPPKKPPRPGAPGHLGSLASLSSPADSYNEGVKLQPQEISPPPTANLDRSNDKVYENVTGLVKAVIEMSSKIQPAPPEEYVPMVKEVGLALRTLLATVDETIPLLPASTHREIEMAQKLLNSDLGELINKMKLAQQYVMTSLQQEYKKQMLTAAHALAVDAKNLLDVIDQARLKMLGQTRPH

`NC(=O)[C@@H]1[C@H]2C(=O)O[C@H](c3ccccc3)[C@H](c3ccccc3)N2[C@H](c2ccccc2OCCO)[C@@]12C(=O)Nc1ccc(C#CCCO)cc12`: the composite z-score is 0.553 in [1]; -0.464 in assay [2]; 0.155 in assay [3]; 0.947 in assay [4]; -0.0704 in assay [5]; -0.455 in assay [6]. The composite z-score was -0.128 in the assay with Lefty1 and 0.335 in assay [8]. The values for the z-score in assay [7] and in assay [9] were 0.669 and 1 (inactive), respectively.
As to `C=CC[C@]1(C(=O)N2CCOCC2)N=C(c2ccc(OCCCO)cc2)O[C@H]1c1ccccc1CN=[N+]=[N-]`, the composite z-score in assay [1] is 1.82; in assay [2], 1.21; in assay [3] it was 0.88; in [4], 0.97; in [5], 1.28; in [6] it was 0.95. The composite z-score in the assay with Lefty1 turned out to be 1.05; in assay [8] it was 0.845. For the same molecule, the z-score in assay [7] was 1.64; in [9], -1.46 (inactive).
Regarding `COC(=O)C(CC#Cc1ccc2c(c1)[C@]1(C(=O)N2)[C@H](c2ccc(O)cc2)N2[C@H](c3ccccc3)[C@H](c3ccccc3)OC(=O)[C@H]2[C@@H]1C(=O)O)C(=O)OC`, the composite z-score in [1] is 0.124; in assay [2], 0.56; in assay [3] it was 0.318; in [4] it was 0.298; in assay [5], 0.879; in assay [6], -0.12. In addition, the composite z-score in the assay on Lefty1 was 0.369; in assay [8], -0.22. The z-score is -0.233 in [7] and -0.462 (inactive) in assay [9].
As to `COCCOC(=O)N1C(=O)[C@@]2(c3cc(C#CCC(C(=O)OC)C(=O)OC)ccc31)[C@H](c1ccc(OCCO)cc1)N1[C@H](c3ccccc3)[C@H](c3ccccc3)OC(=O)[C@H]1[C@@H]2C(N)=O`, the composite z-score in [1] worked out at 1.38; in [2] it was 1.2; in assay [3], 1.16; in assay [4] it was 0.924; in assay [5] it was 1.28; in [6], 1.13. The composite z-score in the assay on Lefty1 was found to be 0.484; in assay [8] it was 0.386. Also, the z-score in assay [7] is -0.921; in assay [9], -1.23 (inactive).
Take `O=C(C=C(CC(O)c1cccc(Cl)c1)OCCF)OCCF` (stereo not given): the composite z-score in assay [1] was -0.144; in assay [2], -1.59; in assay [3], -0.401; in assay [4] it was -1.35; in assay [5] it was -0.885; in assay [6] it was -0.576. The composite z-score was -0.94 with Lefty1 and -0.442 in assay [8]. Also, the z-score was 0.0691 in assay [7] and 0.364 (inactive) in [9].
As for `COCCOC(=O)N1C(=O)[C@@]2(c3cc(C#CCC(C(=O)OC)C(=O)OC)ccc31)[C@H](C(=O)N1CCCCCCC1)[C@H]1C(=O)O[C@H](c3ccccc3)[C@H](c3ccccc3)N1[C@@H]2c1ccc(O)cc1`, the composite z-score in assay [1] came to 2.63; in assay [2], 1.16; in [3], 0.598; in assay [4], 0.59; in assay [5] it was 1.07; in assay [6], 1.5. In addition, the composite z-score worked out at 0.972 in the assay on Lefty1 and 1.13 in assay [8]. Further, the z-score in assay [7] is -0.909; in assay [9], 0.414 (inactive).
As to `O=C1O[C@H](c2ccccc2)[C@H](c2ccccc2)N2[C@H]1[C@@H](C(=O)N1CCCCCCC1)[C@]1(C(=O)Nc3ccc(C#CCCO)cc31)[C@H]2c1ccc(OCCO)cc1`, the composite z-score in [1] turned out to be 2.99; in assay [2] it was 1.36; in assay [3], 5.23; in [4] it was 0.97; in assay [5] it was 1.52; in assay [6], 1.27. In addition, the composite z-score with Lefty1 is 1.92; in assay [8], 1.64. The z-score in assay [7] is -0.421; in assay [9], -0.264 (inactive).
For `CCCCC(=C=CC[C@H](O)c1ccccc1OCCO)C[C@H](O)c1ccccn1`, the composite z-score in assay [1] is 0.299; in assay [2] it was 0.0909; in [3], -0.255; in assay [4] it was -0.196; in [5], 1.29; in assay [6], 1.37. Besides, the composite z-score in the assay on Lefty1 stood at 1.15; in [8], 0.458. For the same molecule, the z-score in assay [7] was 0.717; in assay [9], -0.109 (inactive).
In the case of `CC(C)CNC(=O)[C@@]1(c2ccc([N+](=O)[O-])cc2)CC(=O)N(C(C)C)[C@@H]1c1ccc(CO)cc1`, the composite z-score was 0.217 in assay [1]; -0.467 in assay [2]; -0.362 in assay [3]; -1.2 in assay [4]; 0.272 in [5]; -1.25 in [6]. Moreover, the figures for the composite z-score (with Lefty1; in assay [8]) were -0.455 and 0.486, respectively. Further, the z-score was -0.0836 in [7] and 1.18 (inactive) in assay [9].
Regarding `COCCCNC(=O)[C@@]1(Cc2ccccc2CN=[N+]=[N-])N=C(c2ccc(OCCCO)cc2)O[C@H]1c1ccccc1N=[N+]=[N-]`, the composite z-score in assay [1] was 2.29; in assay [2], 1.19; in assay [3], 0.543; in assay [4], 0.931; in assay [5], 1.35; in assay [6], 1.18. Further, the composite z-score was 0.0538 with Lefty1 and 1.2 in assay [8]. The z-score was 3.53 in [7] and -4.87 (inactive) in [9].
In the case of `CCC[C@@H]1C[C@@]1(CCC)[C@@H](NC(=O)c1ccco1)c1ccc(Cl)cc1`, the composite z-score is -0.348 in [1]; -1.71 in assay [2]; -0.386 in assay [3]; -0.495 in assay [4]; -0.388 in assay [5]; -0.882 in assay [6]. For the same molecule, the composite z-score with Lefty1 is -0.769; in [8], -0.493. In addition, the results for the z-score in [7] and in [9] were 0.523 and -0.31 (inactive), respectively.
`Cc1ccc(-c2cccc(=O)o2)cc1`: the composite z-score was -1.57 in assay [1]; -0.935 in assay [2]; -0.404 in assay [3]; -0.551 in [4]; 0.272 in assay [5]; 0.156 in assay [6]. The values for the composite z-score (in the assay with Lefty1; in assay [8]) were -0.33 and -0.233, respectively. The figures for the z-score in assay [7] and in [9] were -0.241 and -1.23 (inactive), respectively.
Turning to `C=CCC(OC(C)=O)[C@@H]1[C@@H](N(Cc2ccc(-c3cccc(C(F)(F)F)c3)o2)C(=O)c2cccc3ccccc23)c2cc(OCCCO)ccc2N1C(=O)c1ccc(-c2ccccc2)cc1` (stereo not given in full), the composite z-score in [1] was 0.955; in [2], -0.661; in [3], -0.438; in assay [4], -0.739; in [5], 0.999; in [6] it was 0.598. Also, the composite z-score in the assay on Lefty1 is 0.641; in assay [8], -0.643. Also, the z-score in [7] was -0.328; in assay [9], 0.23 (inactive).
For the molecule `COC(=O)[C@@]1(Cc2ccc(OC)cc2)[C@H]2c3cc(C(=O)N(C)C)n(Cc4cc(F)c(F)c(F)c4)c3C[C@H]2CN1C(=O)c1ccccc1`, the composite z-score in assay [1] was 1; in assay [2], 1.21; in assay [3], 1.86; in assay [4], 1.01; in [5] it was 0.761; in [6], -0.965. In addition, the composite z-score with Lefty1 was determined as 0.0601; in assay [8], 0.952. Besides, the z-score in assay [7] is -0.787; in assay [9], 1.07 (inactive).
Regarding `CC1CC/C=C\[C@H]2OC34C=CCN(c5ccc(Cl)cc5)C(=O)[C@H]3N(C(CO)C(C)C)C(=O)[C@]4(C)C2C(=O)O1` (stereo not given in full), the composite z-score was 0.776 in [1]; -0.512 in [2]; -0.432 in [3]; -0.787 in [4]; -0.648 in assay [5]; -0.87 in [6]. Besides, the figures for the composite z-score (in the assay on Lefty1; in assay [8]) were -0.626 and -0.281, respectively. Moreover, the z-score is 0.34 in assay [7] and -0.391 (inactive) in [9].
